Test results published in PubChem BioAssay (Tox21).
Results filed as inconclusive are left out. A number with no mark means an inactive call. The source made the active and inactive calls. Calls follow the shape of the dose curve; as a rule, active = well fitted inhibition curve with a large enough effect in the signal ratio in the repeat runs; inconclusive = weak or mixed curves, or effect the other way; inactive = flat fitted curve, though single readings scatter; the % refers to the signal ratio.

Assay: qHTS assay for small molecule disruptors of the mitochondrial membrane potential (AID 720635)
Details: HepG2 mitochondrial membrane potential, Mito-MPS dye ratio; series mostly up to 83.2 µM; ratio activity, negative = MMP loss: at the top concentration
Source text: U.S. Tox21 Program National Center for Advancing Translational Sciences [NCATS] NIH Chemical Genomics Center [NCGC] U.S. Environmental Protection Agency [EPA] National Institutes of Environmental Health Sciences [NIEHS] National Toxicology Program [NTP] U.S. Food and Drug Administration [FDA] Tox21 Assay Overview: Mitochondrial membrane potential (MMP), one of the parameters for mitochondrial function, is generated by mitochondrial electron transport chain that creates an electrochemical gradient by a series of redox reactions. This gradient drives the synthesis of ATP, a crucial molecule for various cellular processes. Measuring MMP in living cells is commonly used to assess the effect of chemicals on mitochondrial function. […] The dye accumulates in the mitochondria of healthy cells as aggregates, with red fluorescence. The mitochondrial potential collapses and the dye can no longer accumulate in the mitochondria and remains in the cytoplasm in monomers, with green fluorescence.
Tox21 Assay Protocol Summary: 2,000 HepG2 cells in 5 uL/well were dispensed into black, clear-bottom 1536-well plates using a Multidrop Combi (Thermo Scientific) dispenser. The assay plates were incubated overnight at 37C to allow cells to attach to the wells, followed by the transfer of 23 nL compound or DMSO vehicle by a pin tool (Kalypsys). The plates were incubated for 1 hr at 37C and 5% CO2, followed by the addition of 5 uL of 2X Mito-MPS dye (BD Biosciences) into each well using Flying Reagent Dispenser (Aurora Discovery) and then following 30 min incubation at 37C. Fluorescence intensity (490nm excitation and 535nm emission for monomers; and 540nm excitation and 590nm emissions for aggregates) was measured using an Envision plate reader.
% is scaled to controls: 0 for no effect and ±100 for the full control effect; potency is read from the fitted curve at half-maximal effect.

SMILES	ratio activity, negative = MMP loss	Potency
N=C(N)c1ccc(OCCCOc2ccc(C(=N)N)cc2Br)c(Br)c1	-3.98%	–
O=C(OCCO)c1ccccc1O	-6.85%	–
NC(=O)Oc1ccc(Cc2ccccc2)cc1	–	21.1 µM (active)
CN[C@H]1CCc2cc(OC)c(OC)c(OC)c2-c2ccc(OC)c(=O)cc21	–	0.335 µM (active)
C[C@]12CC[C@@H]3c4ccc(OC(=O)c5ccccc5)cc4CC[C@H]3[C@@H]1CC[C@@H]2O	–	2.98 µM (active)
c1cnc2cc3c(cc2n1)[C@@H]1CNC[C@H]3C1	-3.66%	–
Cc1c(O)cc2c(c1C)O[C@](C)(CCC[C@H](C)CCC[C@H](C)CCCC(C)C)CC2	20.9%	–
CC[C@@]1(O)C[C@H](O[C@H]2C[C@H](N(C)C)[C@H](O[C@H]3C[C@H](O)[C@H](O[C@H]4CCC(=O)[C@H](C)O4)[C@H](C)O3)[C@H](C)O2)c2c(cc3c(c2O)C(=O)c2c(O)cccc2C3=O)[C@H]1C(=O)OC	–	1.68 µM (active)
C[C@H](CCCC(C)(C)O)[C@H]1CC[C@H]2[C@@H]3CC=C4C[C@@H](O)CC[C@]4(C)[C@H]3CC[C@]12C	-1.98%	–
CC[C@H](C)[C@@H]1NC(=O)[C@H](Cc2ccc(O)cc2)NC(=O)[C@@H](N)CSSC[C@@H](C(=O)N2CCC[C@H]2C(=O)N[C@@H](CC(C)C)C(=O)NCC(N)=O)NC(=O)[C@H](CC(N)=O)NC(=O)[C@H](CCC(N)=O)NC1=O	-15.5%	–
CO[C@H]1C[C@@H]2CC[C@@H](C)[C@@](O)(O2)C(=O)C(=O)N2CCCC[C@H]2C(=O)O[C@H]([C@H](C)C[C@@H]2CC[C@@H](OC(=O)C(C)(CO)CO)[C@H](OC)C2)CC(=O)[C@H](C)/C=C(\C)[C@@H](O)[C@@H](OC)C(=O)[C@H](C)C[C@H](C)/C=C/C=C/C=C/1C	-20.3%	–
C[C@H](CSC(=O)c1ccccc1)C(=O)N1C[C@@H](Sc2ccccc2)C[C@H]1C(=O)O	5.61%	–
C=CCCCCCCCCC(=O)OC	-19.8%	–
Nc1ncnc2c1ncn2CCOCP(=O)(O)O	8.21%	–
CNC[C@@H]1CC[C@@H](N)[C@@H](O[C@H]2[C@H](O)[C@@H](O[C@H]3OC[C@](C)(O)[C@H](NC)[C@H]3O)[C@H](N)C[C@@H]2N)O1	-6.13%	–
N#CC(c1ccc(Cl)cc1)c1c(Cl)cc(-n2ncc(=O)[nH]c2=O)cc1Cl (stereo not given)	–	8.41 µM (active)
CN(C)C(=O)CCSC(SCCC(=O)O)c1cccc(/C=C/c2ccc3ccc(Cl)cc3n2)c1 (stereo not given)	–	24.8 µM (active)
N[C@H](CC(=O)O)C(=O)O	-16.4%	–
CC(NNC(=O)c1ccccc1)c1ccccc1 (stereo not given)	–	24.8 µM (active)
Cc1ccc(S(=O)(=O)NC(=O)N[C@@H](C)Cc2ccccc2)cc1	15%	–

SMILES	ratio activity, negative = MMP loss	Potency
NC(=S)N=Nc1ccc(NN=C(N)N)cc1	–	2.98 µM (active)
CN[C@@H]1CCc2[nH]c3ccc(C(N)=O)cc3c2C1	17.2%	–
CCCCCCCC(=O)CC[C@@H]1[C@@H](C/C=C\CCCC(=O)OC(C)C)[C@@H](O)C[C@H]1O	–	26.6 µM (active)
CN1CCN2c3ncccc3Cc3ccccc3C2C1 (stereo not given)	18.6%	–
CC(O)[C@@H]1NC(=O)[C@H](Cc2ccccc2)NC(=O)[C@H](C(C)O)NC(=O)[C@H](CCCCN)NC(=O)[C@H](Cc2c[nH]c3ccccc23)NC(=O)[C@H](Cc2ccccc2)NC(=O)[C@H](Cc2ccccc2)NC(=O)[C@H](CC(N)=O)NC(=O)[C@H](CCCCN)NC(=O)[C@@H](NC(=O)CNC(=O)[C@H](C)N)CSSC[C@@H](C(=O)O)NC(=O)[C@H](CO)NC1=O (stereo not given in full)	-9.8%	–
CCCOc1ccc2nc(NC(=O)OC)sc2c1	–	7.5 µM (active)
C=C1CC[C@H](O)CC1=C/C=C1\CCC[C@]2(C)[C@@H]([C@H](C)CCCC(C)(C)O)CC[C@@H]12	–	5.31 µM (active)
Cn1nnnc1SCC1=C(C(=O)O)N2C(=O)[C@@H](NC(=O)[C@H](OC=O)c3ccccc3)[C@H]2SC1	1.82%	–
CC(=O)OCC(=O)[C@@]1(O)[C@H](C)C[C@H]2[C@@H]3C[C@H](F)C4=CC(=O)C=C[C@]4(C)[C@H]3[C@@H](O)C[C@@]21C	11.7%	–
O=C(Nc1ccc(O)cc1)c1ccccc1O	–	5.96 µM (active)
CCCC(=O)O[C@]1(C(=O)COC(=O)CC)[C@@H](C)C[C@H]2[C@@H]3CCC4=CC(=O)C=C[C@]4(C)[C@@]3(F)[C@@H](O)C[C@@]21C	–	26.6 µM (active)
CCC(c1ccccc1)c1noc(CCN(CC)CC)n1 (stereo not given)	7.02%	–
C=C1CC[C@H](O)CC1=C/C=C1\CCC[C@]2(C)[C@@H]([C@H](C)CC[C@@H](O)C(C)(C)O)CC[C@@H]12	–	11.9 µM (active)
COC1=C(C(=O)O)N2C(=O)[C@@H](NC(=O)[C@H](N)C3=CCC=CC3)[C@H]2SC1	-10.6%	–
COc1ccc(C(=O)Nc2ccccc2CCC2CCCCN2C)cc1 (stereo not given)	8.37%	–
Cc1c(N)nc(C(CC(N)=O)NCC(N)C(N)=O)nc1C(=O)NC(C(=O)NC(C)C(O)C(C)C(=O)NC(C(=O)NCCc1nc(-c2nc(C(=O)NCCCN[C@@H](C)c3ccccc3)cs2)cs1)C(C)O)C(O[C@@H]1O[C@@H](CO)[C@@H](O)[C@H](O)[C@@H]1O[C@H]1O[C@H](CO)[C@@H](O)[C@H](OC(N)=O)[C@@H]1O)c1cnc[nH]1 (stereo not given in full)	-7.4%	–
CC(C)CCCC(C)NC(C)C (stereo not given)	10%	–
CC[C@H](C)[C@H]1O[C@]2(CC[C@@H]1C)C[C@@H]1C[C@@H](C/C=C(\C)[C@@H](O[C@H]3C[C@H](OC)[C@@H](O[C@H]4C[C@H](OC)[C@@H](O)[C@H](C)O4)[C@H](C)O3)[C@@H](C)/C=C/C=C3\CO[C@@H]4[C@H](O)C(C)=C[C@@H](C(=O)O1)[C@]34O)O2	–	7.5 µM (active)
CC(C)CN(C[C@@H](OP(=O)(O)O)[C@H](Cc1ccccc1)NC(=O)O[C@H]1CCOC1)S(=O)(=O)c1ccc(N)cc1	-12%	–
COc1ccc(CC2c3cc(OC)c(OC)cc3CC[N+]2(C)CCC(=O)OCCCCCOC(=O)CC[N+]2(C)CCc3cc(OC)c(OC)cc3C2Cc2ccc(OC)c(OC)c2)cc1OC (stereo not given)	25.7% [at 39.1 µM]	–
